# Measured values from PubChem BioAssay.
# “And” between values parts separate entries of the source, which are not always exact repeats. Equal entries are not always repeated. The source made the active and inactive calls. Unless noted, how the calls were made is not given here.
# Assays:
# [1] = enhancers of glutamate uptake in motor neurons, MN-1 cell line (AID 1612); conditions: MN-1 motor neuron cells, stronger effect = higher value;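 further: tested at 1 µM final; 0% = mean of DMSO vehicle wells on each plate; positive means more glutamate uptake than control and negative means less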
# [2] = reducers of polyQ inclusions in PC12 cells, cell-based, NGF-treated PC12, GFPQ80 (AID 1614); conditions: PC12 NGF-treated GFP-polyQ80 inclusion reduction;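 further: lower means fewer inclusions and 0 means no inclusions at all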
# [3] = suppressors of polyglutamine aggregation in yeast, 75Q-TubH (AID 1616); conditions: S. cerevisiae 75Q-TubH polyglutamine aggregation suppression; stronger effect = higher value
# [4] = hESC survival regulators, cell-based (AID 493140); conditions: human embryonic stem cell survival screen; stronger effect = higher value;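 further: cells exposed to compounds for four days before counting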
# [5] = circadian clock period modulators, cell-based, LOPAC library, luminescence reporter (AID 2774); conditions: circadian reporter cells, at 7 µM, actives lie on both sides;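 further: values are relative to mean of DMSO wells on each plate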
# [6] = HepG2 cytotoxicity, primary screen, cytotoxicity control for P. falciparum antimalarial project, cell-based, ATP luminescence (AID 2303;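 active means inhibition above 50%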;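 further: 0% = DMSO wells and 100% = digitonin-killed cells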); conditions: HepG2 viability, 24-48 h, at 10 µM, stronger effect = higher value
# [7] = target: L-lactate dehydrogenase (Plasmodium falciparum (isolate CDC / Honduras)) (UniProt Q27743); test: PfLDH activity inhibition – cell lysate, 3D7 strain, counter-screen for P. falciparum growth inhibition project (AID 2304);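 further: 0% = vehicle and 100% = reference inhibitor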; conditions: P. falciparum 3D7 crude extract, LDH APAD/NBT absorbance; at 2 µM; stronger effect = higher value
# [8] = inhibition of 3D7 malaria parasite growth – strain 3D7 (AID 2306);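 further: 0% = DMSO wells and 100% = chloroquine plus artemisinin control wells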; conditions: P. falciparum 3D7 erythrocytic growth, LDH absorbance, 72 h; at 2 µM; stronger effect = higher value
# Sequence of L-lactate dehydrogenase (Plasmodium falciparum (isolate CDC / Honduras)) (Q27743 whole entry, looked up): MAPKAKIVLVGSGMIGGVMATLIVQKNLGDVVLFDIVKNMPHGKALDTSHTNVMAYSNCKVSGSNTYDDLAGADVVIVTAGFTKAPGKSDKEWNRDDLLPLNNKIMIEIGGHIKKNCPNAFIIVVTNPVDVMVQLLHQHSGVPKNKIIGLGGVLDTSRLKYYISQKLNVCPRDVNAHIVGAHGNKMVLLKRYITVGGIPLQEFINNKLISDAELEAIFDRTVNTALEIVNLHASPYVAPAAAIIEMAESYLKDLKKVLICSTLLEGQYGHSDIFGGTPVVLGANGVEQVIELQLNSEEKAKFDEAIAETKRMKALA
smiles,measurement,setting,value
Cc1ccccc1N1C(=O)c2cc(S(N)(=O)=O)c(Cl)cc2NC1C (centres undefined),glutamate uptake change,[1],2.13%
same,inclusion score,[2],2
same,aggregation suppression score,[3],1.18
same,survival,[4],25.6 (inactive)
NC(N)=NCCN1CCCCCCC1,glutamate uptake change,[1],-19.4%
same,inclusion score,[2],2
same,aggregation suppression score,[3],1.06
same,survival,[4],13.9 (inactive)
CN1CCOC(c2ccccc2)c2ccccc2C1 (centres undefined),glutamate uptake change,[1],0.43%
same,inclusion score,[2],1.5
same,aggregation suppression score,[3],1.44
same,survival,[4],21.3 (inactive)
Cn1c([N+](=O)[O-])cnc1COC(N)=O,glutamate uptake change,[1],17%
same,inclusion score,[2],2
same,aggregation suppression score,[3],1.36
same,survival,[4],19.5 (inactive)
CC[C@]12CCCN3CCc4c(n(c5ccccc45)C(=O)C1)[C@@H]32,glutamate uptake change,[1],-6.74%
same,inclusion score,[2],2
same,aggregation suppression score,[3],1.73
same,survival,[4],2 (inactive)
COC(=O)[C@H]1[C@H]2C[C@@H]3c4[nH]c5cc(OC)ccc5c4CCN3C[C@H]2C[C@@H](OC(=O)c2cc(OC)c(OC)c(OC)c2)[C@@H]1OC,glutamate uptake change,[1],4.63%
same,aggregation suppression score,[3],1.07
same,period change,[5],0.165 h (inactive)
same,survival,[4],6.17 (inactive)
Clc1ccc(C(c2ccccc2Cl)C(Cl)Cl)cc1 (centres undefined),glutamate uptake change,[1],-9.79%
same,aggregation suppression score,[3],-1.87
same,period change,[5],-0.13 h (inactive)
Cc1cc(N)c2ccccc2[n+]1CCCCCCCCCC[n+]1c(C)cc(N)c2ccccc21,glutamate uptake change,[1],12.9%
same,aggregation suppression score,[3],0.0487
same,period change,[5],0.12 h (inactive)
same,survival,[4],0.167 (inactive)
CCCC(C(=O)OCCN(CC)CC)(c1ccccc1)c1ccccc1,glutamate uptake change,[1],0.18%
same,aggregation suppression score,[3],1.25
same,period change,[5],-0.035 h (inactive)
same,survival,[4],3.58 (inactive)
CN1CCC(=C2c3ccccc3Sc3ccccc32)CC1,glutamate uptake change,[1],7.96%
same,aggregation suppression score,[3],1.3
same,survival,[4],12.3 (inactive)
CCCCC1C(=O)N(c2ccccc2)N(c2ccc(O)cc2)C1=O (centres undefined),glutamate uptake change,[1],5.7%
same,aggregation suppression score,[3],0.77
same,survival,[4],4 (inactive)
CC1CCC(NC(=O)N(CCCl)N=O)CC1 (centres undefined),glutamate uptake change,[1],-7.99%
same,aggregation suppression score,[3],0.0109
COc1ccc(C(=O)c2ccccc2)c(O)c1,glutamate uptake change,[1],5.28%
same,aggregation suppression score,[3],0.225
same,survival,[4],3.25 (inactive)
CC(=O)OC/C=C(C)/C=C/C=C(C)/C=C/C1=C(C)CCCC1(C)C,glutamate uptake change,[1],-12.9%
same,aggregation suppression score,[3],0.917
Oc1ccc(Cl)cc1Cc1cc(Cl)ccc1O,glutamate uptake change,[1],-22.2%
same,aggregation suppression score,[3],-0.099
CCOC(=O)C(C)(C)Oc1ccc(Cl)cc1,glutamate uptake change,[1],-11.1% and 6.19%
same,aggregation suppression score,[3],0.624 and 0.92
same,period change,[5],-0.13 h (inactive)
same,survival,[4],82.4 (inactive)
CSc1ccc2c(c1)C(N1CCN(C)CC1)Cc1ccccc1S2 (centres undefined),glutamate uptake change,[1],5.12%
same,aggregation suppression score,[3],1.18
same,period change,[5],0.085 h (inactive)
same,survival,[4],1.5 (inactive)
CN1CCN(CCCN2c3ccccc3Sc3ccc(Cl)cc32)CC1,glutamate uptake change,[1],0%
same,aggregation suppression score,[3],1.34
same,period change,[5],0.055 h (inactive)
same,survival,[4],1.75 (inactive)
CC(C)(C)CC(C)(C)c1ccc(O)c(Cc2ccc(Cl)cc2Cl)c1,glutamate uptake change,[1],-22.5%
same,aggregation suppression score,[3],0.498
O=C(OCc1ccccc1)c1ccccc1,glutamate uptake change,[1],36%
same,aggregation suppression score,[3],0.363
Fc1ccc(C(c2ccc(F)cc2)N2CCN(C/C=C/c3ccccc3)CC2)cc1,glutamate uptake change,[1],9.47%
same,aggregation suppression score,[3],1.1
same,period change,[5],-0.2 h (inactive)
same,survival,[4],3.67 (inactive)
COC(=O)Nc1nc2ccc(Sc3ccccc3)cc2[nH]1,glutamate uptake change,[1],-41.7%
same,aggregation suppression score,[3],0.129
same,survival,[4],0.833 (inactive)
Cc1oncc1C(=O)Nc1ccc(C(F)(F)F)cc1,glutamate uptake change,[1],8.42%
same,aggregation suppression score,[3],0.133
same,period change,[5],0.35 h (inactive)
same,survival,[4],6.08 (inactive)
Cc1cc(O)cc(C)c1Cl,glutamate uptake change,[1],-5.88%
same,aggregation suppression score,[3],0.248
NC(CO)C(=O)NNCc1ccc(O)c(O)c1O (centres undefined),glutamate uptake change,[1],11.3%
same,aggregation suppression score,[3],1.23
same,period change,[5],0.075 h (inactive)
same,survival,[4],2.42 (inactive)
Oc1c(I)cc(I)c2cccnc12,glutamate uptake change,[1],78.2%
same,aggregation suppression score,[3],0.108
CCCCCCOc1ccccc1C(N)=O,glutamate uptake change,[1],0.56%
same,aggregation suppression score,[3],0.156
CN(C)CCC=C1c2ccccc2C=Cc2ccccc21,glutamate uptake change,[1],-6.52%
same,aggregation suppression score,[3],1.07
same,period change,[5],0.095 h (inactive)
same,survival,[4],2.75 (inactive)
CCN(CC)CCOC(=O)C(c1ccccc1)C1CCCCC1 (centres undefined),glutamate uptake change,[1],1.54%
same,aggregation suppression score,[3],1.17
same,survival,[4],3.67 (inactive)
CC(C)COCC(CN(Cc1ccccc1)c1ccccc1)N1CCCC1 (centres undefined),glutamate uptake change,[1],12.6%
same,aggregation suppression score,[3],1.08
same,period change,[5],0.04 h (inactive)
same,survival,[4],5.92 (inactive)
Nc1nc(=S)c2[nH]cnc2[nH]1,glutamate uptake change,[1],-1.16%
same,aggregation suppression score,[3],1.86
CN(Cc1cnc2nc(N)nc(N)c2n1)c1ccc(C(=O)N[C@@H](CCC(=O)O)C(=O)O)cc1,glutamate uptake change,[1],10.9%
same,aggregation suppression score,[3],0.131
same,inhibition,[6],-2% (inactive)
same,inhibition,[7],1% (inactive)
same,growth inhibition,[8],91% (active)
same,period change,[5],0.835 h (inactive)
same,survival,[4],39.6 (inactive)
Oc1ccc(Cl)c2cccnc12,glutamate uptake change,[1],42.4%
same,aggregation suppression score,[3],0.0533
CC(CN(C)C)CN1c2ccccc2CCc2ccccc21 (centres undefined),glutamate uptake change,[1],14.6%
same,aggregation suppression score,[3],1.32
same,period change,[5],-0.085 h (inactive)
same,survival,[4],2.17 (inactive)
CCN(CC)CCOc1ccc(/C(=C(\Cl)c2ccccc2)c2ccccc2)cc1,glutamate uptake change,[1],-0.41%
same,aggregation suppression score,[3],0.524
C=Cc1c(C)c2cc3[nH]c(cc4nc(cc5nc(cc1[nH]2)C(C)=C5CCC(=O)O)C(CCC(=O)O)=C4C)c(C)c3C=C,glutamate uptake change,[1],5.14%
same,aggregation suppression score,[3],0.995
same,period change,[5],-0.02 h (inactive)
Clc1ccccc1C(c1ccccc1)(c1ccccc1)n1ccnc1,glutamate uptake change,[1],-22.9%
same,aggregation suppression score,[3],0.0931
same,period change,[5],0.01 h (inactive)
same,survival,[4],29.8 (inactive)
CN(C)CCCN1c2ccccc2Sc2ccc(C(F)(F)F)cc21,glutamate uptake change,[1],10.7%
same,aggregation suppression score,[3],1.05
same,period change,[5],-0.13 h (inactive)
same,survival,[4],5.42 (inactive)
CN1CCN2c3ccccc3Cc3ccccc3C2C1 (centres undefined),glutamate uptake change,[1],12.1%
same,aggregation suppression score,[3],1.3
same,period change,[5],0.145 h (inactive)
same,survival,[4],11.2 (inactive)
CN(C)CCCN1c2ccccc2Sc2ccccc21,glutamate uptake change,[1],20.4%
same,aggregation suppression score,[3],1.03
same,period change,[5],-0.355 h (inactive)
same,survival,[4],1.08 (inactive)
